Drawing on the supplement of paper PMC6555819, this text covers PBM binding z-score for twelve sequences.

Holding throughout (assay): PBM binding z-score (relative to random genomic background probes); higher = stronger binding; sequences stand for … in GC…GCGATTGACAGCGTAGAATGAAGG
In test [1] the test system is PPARg:RXRa DBDmut IVT, anti-RXR (DBD mutation: RXRa K156A/R161A, NR concentration 270 nM, RXRa partner concentration 90 nM). The procedure, abridged: (§1)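 Random background probes are the reference for binding z-scores. These scores derive from regression-normalized fluorescence on custom Agilent 4×180K protein-binding microarrays incubated 1 h with ligand-free nuclear receptor dimers. Binding was detected with antibodies against each partner (one per run).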

In test [2] the test system is PPARg:RXRa IVT, anti-PPARg (NR concentration 270 nM, RXRa partner concentration 90 nM). The procedure, abridged: as §1
Test [3] has as its system PPARg DBDmut:RXRa IVT, anti-PPARg (DBD mutation: PPARg1 K132A/R137A, NR concentration 270 nM, RXRa partner concentration 90 nM). The procedure, abridged: as §1
Test [4] has as its system PPARg DBDmut IVT, anti-PPARg (DBD mutation: PPARg1 K132A/R137A, NR concentration 270 nM). The procedure, abridged: as §1
Test [5] has as its system PPARg homodimer (NR concentration 180 nM). The procedure, abridged: as §1
Test [6] concerns PXR:RXRa (NR concentration 270 nM, RXRa partner concentration 90 nM). The procedure, abridged: as §1
Test [7] has as its system PXR homodimer (NR concentration 270 nM). Put shortly:
as §1

The subject of test [8] is RARa:RXR (NR concentration 270 nM, RXRa partner concentration 90 nM). Put shortly:
as §1

In test [9] the test system is RARa homodimer (NR concentration 270 nM). Put shortly:
as §1

For test [10], the system named is RARb:RXRa (NR concentration 270 nM, RXRa partner concentration 90 nM). The procedure, abridged:
as §1

For GCTAGTTGATCAGTAAAAGGTCACACACCGGTCG, the PBM binding z-score in [1] stood at 0.158; in test [2] it was 1.96; in [3] it was 0.246; in test [4], 0.272; in test [5], 2.88; in test [6], 4.83. In addition, the PBM binding z-score turned out to be 0.914 in test [7], 5.64 in test [8], 2.24 in [9] and 3.89 in test [10].
With CGTCCTAGGTCAAAGGTCAGTGAAGAGATGACGG, the PBM binding z-score is 4.39 in test [1]; 5.93 in test [2]; 0.538 in test [3]; 0.49 in test [4]; 3.9 in test [5]; 6.08 in [6]. The PBM binding z-score in test [7] stood at 0.262; in test [8], 7.96; in [9], 1.07; in test [10] it was 5.64.
On to CAGCGTAGGTCAGGGCCAGTATAGGAGGAACGTT, for which the PBM binding z-score is 0.838 in [1]; 1.03 in [2]; -0.58 in [3]; -1.66 in [4]; 0.304 in [5]; 0.605 in [6]. Also, the PBM binding z-score in test [7] is -0.644; in [8], 1.04; in test [9], 0.00652; in test [10], 3.43.
On to ATCGAAGGGTCGAGGTGAGTATAGAGAAAGGGAA, for which the PBM binding z-score is -0.0932 in test [1]; 1.19 in [2]; 0.848 in test [3]; 0.0579 in test [4]; 1.27 in [5]; 1.26 in test [6]. Moreover, the PBM binding z-score in [7] was determined as 0.308; in [8] it was 1.74; in test [9], 1.01; in [10] it was 2.51.
Turning to TGGCCTAGGTCATTGGGCCAGTATAGTACGCATC, the PBM binding z-score was 1.95 in test [1]; 3.78 in test [2]; -0.594 in test [3]; -1.26 in test [4]; 1.98 in [5]; 1.4 in test [6]. Besides, the PBM binding z-score in test [7] was -0.797; in test [8], 1.97; in test [9], -0.131; in test [10] it was 3.72.
For the sequence TCATATAGGTAATACCGGTGAAAGTCGGCATCTA, the PBM binding z-score in test [1] came to 3.57; in test [2], 2.28; in test [3], 0.77; in test [4], 0.786; in test [5], 0.599; in test [6], 0.488. Also, the PBM binding z-score in test [7] is 0.00655; in test [8], 1.01; in [9], 0.792; in [10], 0.224.
In the case of CGTCCAAGGTCAAAGGTCAGAGAAGAGATGACGG, the PBM binding z-score is 4.12 in [1]; 6.13 in test [2]; 1.12 in [3]; 0.47 in test [4]; 3.77 in test [5]; 7.04 in test [6]. In addition, the PBM binding z-score came out at 1.67 in test [7], 8.89 in [8], 1.92 in test [9] and 5.97 in test [10].
Consider ATACCAAGGTGATCGTGGGGTCGTTGATACTAAC, for which the PBM binding z-score in test [1] came out at 0.765; in test [2], 1.54; in test [3], 0.837; in test [4], 0.583; in [5], 1.5; in test [6], 3.05. In addition, the PBM binding z-score was 1.11 in test [7], 2.65 in test [8], 0.577 in [9] and 1.33 in test [10].
As for TAGCCTGGGTCATGGGCCAGTATACCACGCGAAC, the PBM binding z-score was 0.288 in test [1]; 3.03 in test [2]; 0.752 in test [3]; -1.17 in test [4]; 1.52 in test [5]; 1.73 in test [6]. The PBM binding z-score was -0.609 in test [7], 2.83 in test [8], -0.797 in test [9] and 3.26 in [10].
On to ACTAGCAGGCCAAGGCTCACTCAAGATTAGTCCG, for which the PBM binding z-score in [1] was 1.13; in test [2] it was 0.144; in test [3] it was -0.648; in test [4], -0.572; in test [5], -0.478; in test [6], -0.766. Further, the PBM binding z-score in test [7] was -0.282; in test [8], -0.478; in test [9], -0.56; in test [10], 0.257.
For the sequence CAAACTAGTTCACCGGAAGGTCAAAGTCCGCATG, the PBM binding z-score in test [1] was found to be 2.4; in test [2] it was 2.7; in [3], 0.634; in [4], 0.566; in test [5] it was 3.3; in test [6], 5.22. Also, the PBM binding z-score in test [7] came out at 3; in test [8] it was 5.72; in test [9], 1.73; in [10], 4.36.
On to ATCTCTAGGTAACCAAGGTCAGTGAATGCCGAAC, for which the PBM binding z-score came to 4.04 in [1]; 3.81 in test [2]; 1.28 in [3]; 1.3 in test [4]; 1.93 in [5]; 2.47 in [6]. Further, the PBM binding z-score in test [7] was 1.21; in test [8], 2.26; in test [9] it was 2.02; in test [10] it was 2.7.
